Assay results taken from PubChem BioAssay.
Active and inactive are the calls of the source. Unless noted, no rule for the calls is given here.

How the values were obtained:
[1] = resazurin metabolic signal in HepG2 cells – cell-based, resazurin fluorescence, 24 h, PK04 Diversity Set, profiling panel (AID 1172); settings: HepG2 viability, higher = more signal; also: test concentration not given here
[2] = budding yeast growth changes without added modifier – OD600, strain BY4716, 24 h, basal condition, primary screen (AID 1173); settings: S. cerevisiae BY4716 growth, OD600, 24 h; higher = more signal, called active from +8 up or from −8 down
[3] = viability profiling in MM1S myeloma cells – cell-based, resazurin fluorescence, basal, 24 h, PK04 Diversity Set, profiling panel (AID 1174); settings: higher = more signal, called active from +8 up or from −8 down;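 also: MM1S multiple myeloma cell line; test concentration not given here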
[4] = biological target: Dihydroorotate dehydrogenase (quinone), mitochondrial (Plasmodium falciparum (isolate 3D7)) (UniProt Q08210); experiment: inhibition of P. falciparum DHODH – biochemical, C-terminal His tag, absorbance 600 nm, primary screen (AID 1175); settings: PfDHODH enzyme, DCIP absorbance 600 nm; higher = more signal, called active from +8 up or from −8 down;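 also: recombinant parasite enzyme with a five histidine tag at its C terminus; test concentration not given here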
[5] = inhibition of PAO1 biofilm formation – strain PAO1, LB-PBS medium, absorbance 600 nm, primary screen (AID 1176); also: test concentration not given here; settings: P. aeruginosa PAO1 growth/biofilm, A600, 12 h; higher = more signal
[6] = growth modulation of vineyard yeast isolate – strain RM11-1a, OD600, basal, 24 h, primary screen (AID 1177);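 also: cultures grown under basal conditions with no added stressor; test concentration not given here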; settings: S. cerevisiae RM11-1a growth, OD600, 24 h; higher = more signal, called active from +8 up or from −8 down
[7] = growth of efflux-deficient E. coli DRC39 – strain DRC39, OD650, 24 h, E. coli filamentation inducers, primary screen (AID 1178);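 also: growth measured as culture turbidity by optical density at 650 nm; test concentration not given here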; settings: E. coli DRC39 acrAB, higher = more signal, called active from +8 up or from −8 down
[8] = growth of efflux-deficient E. coli DRC39 – strain DRC39, OD650, 48 h, E. coli filamentation inducers, primary screen (AID 1179);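 also: screen aims at cell division blockers that make cells filament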; settings: E. coli DRC39 delta-acrAB growth, higher = more signal, called active from +8 up or from −8 down
[9] = viability profiling in RPMI8226 myeloma cells – cell-based, resazurin fluorescence, basal, 24 h, PK04 Diversity Set, profiling panel (AID 1180); settings: higher = more signal;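 also: RPMI8826 multiple myeloma cell line at 5000 cells per well; test concentration not given here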
[10] = biological target: E3 ubiquitin-protein ligase XIAP (Homo sapiens) (UniProt P98170); experiment: small molecules binding XIAP protein – biophysical, small-molecule microarray, fluorescence 635 nm, primary screen (AID 1181); settings: higher = more signal;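 also: score merges 667 nm emission and signal to noise over triplicate slides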
Chain of E3 ubiquitin-protein ligase XIAP (Homo sapiens) (P98170 whole entry, looked up): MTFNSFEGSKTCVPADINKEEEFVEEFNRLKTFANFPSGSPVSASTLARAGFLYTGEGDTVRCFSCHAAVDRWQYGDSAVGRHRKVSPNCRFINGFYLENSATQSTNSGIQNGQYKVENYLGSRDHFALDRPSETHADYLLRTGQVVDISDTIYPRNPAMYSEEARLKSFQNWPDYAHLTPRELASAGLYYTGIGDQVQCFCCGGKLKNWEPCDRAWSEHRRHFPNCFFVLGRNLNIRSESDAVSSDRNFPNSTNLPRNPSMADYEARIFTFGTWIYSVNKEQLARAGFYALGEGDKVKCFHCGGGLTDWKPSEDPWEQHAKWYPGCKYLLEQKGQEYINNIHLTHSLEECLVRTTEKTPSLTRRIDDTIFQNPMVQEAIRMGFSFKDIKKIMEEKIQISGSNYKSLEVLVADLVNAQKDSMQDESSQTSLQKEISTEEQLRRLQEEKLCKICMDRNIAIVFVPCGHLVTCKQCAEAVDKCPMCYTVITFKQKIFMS

Chain of Dihydroorotate dehydrogenase (quinone), mitochondrial (Plasmodium falciparum (isolate 3D7)) (Q08210 whole entry, looked up): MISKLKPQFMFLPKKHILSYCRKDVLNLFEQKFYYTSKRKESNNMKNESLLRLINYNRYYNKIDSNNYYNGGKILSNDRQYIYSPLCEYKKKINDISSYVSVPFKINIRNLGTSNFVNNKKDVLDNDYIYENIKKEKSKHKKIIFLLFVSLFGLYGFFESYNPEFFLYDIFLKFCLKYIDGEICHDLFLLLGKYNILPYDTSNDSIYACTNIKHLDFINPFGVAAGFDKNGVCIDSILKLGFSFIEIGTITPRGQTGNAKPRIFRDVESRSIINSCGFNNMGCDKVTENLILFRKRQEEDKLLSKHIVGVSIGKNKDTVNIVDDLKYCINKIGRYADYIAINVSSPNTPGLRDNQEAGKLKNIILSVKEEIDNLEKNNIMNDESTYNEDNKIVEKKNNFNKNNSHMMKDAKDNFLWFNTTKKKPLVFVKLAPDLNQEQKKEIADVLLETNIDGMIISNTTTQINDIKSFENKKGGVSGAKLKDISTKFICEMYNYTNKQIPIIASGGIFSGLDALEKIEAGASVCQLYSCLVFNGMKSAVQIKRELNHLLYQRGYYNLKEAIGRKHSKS

SMILES	z-score [1]	z-score [2]	z-score [3]	composite z-score [4]	z-score [5]	z-score [6]	z-score [7]	z-score [8]	z-score [9]	composite z-score [10]
COCCOC(=O)N1C(=O)[C@@]2(c3ccccc31)[C@H](C(=O)NC[C@H](O)c1ccccc1)[C@H]1C(=O)O[C@H](c3ccccc3)[C@H](c3ccccc3)N1[C@@H]2c1ccc(O)cc1	0.248	0.64 (inactive)	-0.65 (inactive)	-0.0106 (inactive)	0.269 (inactive)	1.64 (inactive)	-0.236 (inactive)	-0.803 (inactive)	-0.773	-0.103
CCCC[C@@H](O)C1=C(COC)C[C@H]2C(=O)N(C)C(=O)[C@H]2[C@H]1CO	0.798	-3.7 (inactive)	-0.264 (inactive)	-1.43 (inactive)	1.04 (inactive)	-2.16 (inactive)	2.43 (inactive)	0.964 (inactive)	1.3	-0.109
CCCC=C(CCC)[C@@H](NS(=O)(=O)c1ccc(C(F)(F)F)cc1)c1ccccc1	0.281	1.55 (inactive)	-0.489 (inactive)	0.348 (inactive)	1.03 (inactive)	1.84 (inactive)	-0.763 (inactive)	-0.197 (inactive)	-0.683	-0.206
COCCOC(=O)N1C(=O)[C@@]2(c3cc(C#CC4=CCCCC4)ccc31)[C@H](C(=O)Nc1nc3ccccc3s1)[C@H]1C(=O)O[C@H](c3ccccc3)[C@H](c3ccccc3)N1[C@@H]2c1ccc(O)cc1	-0.263	-0.344 (inactive)	-0.679 (inactive)	0.347 (inactive)	0.766 (inactive)	-0.145 (inactive)	-0.469 (inactive)	-0.765 (inactive)	-0.527	-0.138
COc1ccc(CCNC(=O)[C@@]2(Sc3ccc(C)cc3)CC(=O)N(Cc3ccccc3C(F)(F)F)[C@@H]2c2ccc(CO)cc2I)cc1	0.267	-5.78 (inactive)	-2.05 (inactive)	-1.6 (inactive)	-0.171 (inactive)	-1.77 (inactive)	0.0424 (inactive)	0.189 (inactive)	-1.72	0.1
O=C1N(Cc2ccccc2)c2ccccc2C[C@]12N=C(c1ccc(OCCCO)cc1)O[C@@H]2c1ccccc1	-0.658	0.0989 (inactive)	-2.55 (inactive)	0.581 (inactive)	1.58 (inactive)	1.29 (inactive)	0.223 (inactive)	-0.2 (inactive)	-2.6	-0.135
COc1cc2c(cc1O)C=[N+](Cc1sc3ccccc3c1Cl)CC2	0.19	-1.04 (inactive)	-1.01 (inactive)	-1.18 (inactive)	0.034 (inactive)	-0.319 (inactive)	0.81 (inactive)	0.128 (inactive)	-0.496	0.158
CC(C)[Si]1(C(C)C)OCc2cc(C3CC3)nc(-c3ccc(Oc4ccccc4)cc3)c21	0.467	1.64 (inactive)	1.03 (inactive)	0.483 (inactive)	0.173 (inactive)	2.12 (inactive)	0.362 (inactive)	0.0518 (inactive)	-0.497	-0.299
CN1C2C=C(CCCO)C(C3C(=O)N(C(N)=O)C(=O)C32)C1C1CC1 (stereo not given)	-0.444	0.796 (inactive)	-0.179 (inactive)	-0.884 (inactive)	-0.341 (inactive)	-0.18 (inactive)	-0.686 (inactive)	-0.743 (inactive)	-0.761	0.0361
NCCCCCNC(=O)[C@@H]1C[C@@H]2C(=O)N[C@@H](CCCCN)C(=O)N2[C@@H]1c1ccc(O)cc1	0.983	1.95 (inactive)	0.116 (inactive)	0.0173 (inactive)	2.49 (inactive)	2.39 (inactive)	-0.0253 (inactive)	-0.14 (inactive)	0.249	0.554
COc1ccc(C#Cc2ccc3c(c2)[C@]2(C(=O)N3)[C@H](c3ccc(O)cc3)N3[C@H](c4ccccc4)[C@H](c4ccccc4)OC(=O)[C@H]3[C@@H]2C(=O)Nc2nc3ccccc3s2)cc1	-1.11	-0.155 (inactive)	0.415 (inactive)	-15.8 (active)	1.21 (inactive)	1.2 (inactive)	0.198 (inactive)	0.0227 (inactive)	1.07	0.289
COc1cc2c(cc1O)C(C1CC1)N(Cc1cccc(OC(F)(F)F)c1)CC2 (stereo not given)	-0.882	-5.59 (inactive)	-3.32 (inactive)	-3.64 (inactive)	-0.0344 (inactive)	0.002 (inactive)	0.213 (inactive)	-0.0239 (inactive)	-2.84	0.0674
[N-]=[N+]=Nc1ccccc1C[C@]1(C(=O)O)COC(c2ccc(OCCCO)cc2)=N1	-0.365	-0.231 (inactive)	0.037 (inactive)	1.04 (inactive)	0.0254 (inactive)	0.212 (inactive)	0.438 (inactive)	-0.8 (inactive)	0.404	0.245
CC(CO)N1C(=O)[C@]2(C)C3C(=O)OCCC/C=C\[C@H]3OC23C=CCN(c2ccc(Cl)cc2)C(=O)[C@@H]13 (stereo not given in full)	-0.342	0.317 (inactive)	0.28 (inactive)	-0.924 (inactive)	-0.264 (inactive)	-0.354 (inactive)	0.351 (inactive)	0.779 (inactive)	0.499	0.834
CCCC=C(CCC)[C@@H](NP(=O)(c1ccccc1)c1ccccc1)c1ccc(-c2ccccc2)cc1	0.127	2.21 (inactive)	-1.16 (inactive)	0.23 (inactive)	-0.511 (inactive)	1.42 (inactive)	-0.492 (inactive)	0.477 (inactive)	-1.72	0.144
CCOC(=O)C[C@H]1[C@H](OC(=O)c2cc3ccccc3oc2=O)[C@@H](NC(=O)CC(C)C)c2cc(OCCCO)ccc2N1C(=O)c1ccc2ccccc2n1	-0.792	0.738 (inactive)	-0.043 (inactive)	0.544 (inactive)	0.555 (inactive)	1.44 (inactive)	-0.463 (inactive)	-0.416 (inactive)	-0.493	-0.102
CC[C@@H]1O[Si](C(C)C)(C(C)C)c2c1cc(-c1cc(C)c(OC)c(C)c1)nc2-c1ccc(Oc2ccccc2)cc1	1.41	-0.122 (inactive)	0.722 (inactive)	-0.148 (inactive)	-0.783 (inactive)	-0.0894 (inactive)	0.48 (inactive)	0.424 (inactive)	0.51	0.113
CCCN1C(=O)[C@]2(Cc3ccccc31)N=C(c1ccc(OCCCO)cc1)O[C@@H]2c1ccccc1	-0.222	-1.72 (inactive)	-1.31 (inactive)	1.16 (inactive)	0.0279 (inactive)	1.4 (inactive)	1.15 (inactive)	-0.413 (inactive)	-0.804	0.0605
CN(C)C(=O)[C@@]1(Cc2ccccc2CN=[N+]=[N-])N=C(c2ccc(OCCCO)cc2)O[C@H]1c1ccccc1N=[N+]=[N-]	-0.699	0.37 (inactive)	-2.96 (inactive)	1.3 (inactive)	0.522 (inactive)	1.22 (inactive)	0.776 (inactive)	-0.893 (inactive)	-3.85	0.202
COc1ccc([C@H]2OC[C@@H]3C[C@H](Cc4ccccc4)C(=O)N32)cc1	-0.195	-3.69 (inactive)	0.229 (inactive)	-0.0327 (inactive)	-0.145 (inactive)	0.248 (inactive)	-0.278 (inactive)	-0.818 (inactive)	-0.627	-0.152
CCCCN1CC=CC23O[C@@H]4/C=C\CCCOC(=O)C4[C@H]2C(=O)N(CCO)[C@@H]3C1=O (stereo not given in full)	-1.03	0.291 (inactive)	0.294 (inactive)	0.538 (inactive)	-0.221 (inactive)	0.507 (inactive)	-0.088 (inactive)	-0.389 (inactive)	0.0725	0.0537
CCCCC(=C=CC[C@H](O)c1ccc(OCCO)cc1)CCO	-0.0738	-2.31 (inactive)	-0.149 (inactive)	-0.32 (inactive)	0.154 (inactive)	-0.162 (inactive)	-1.28 (inactive)	-1.06 (inactive)	0.0466	0.0365
COc1cccc(C)c1NC(=O)O[C@H]1[C@H](OC(=O)Nc2ccccc2-c2ccccc2)[C@H](OC(=O)Nc2ccccc2-c2ccccc2)[C@@H](OC)O[C@@H]1CO	-0.589	-0.342 (inactive)	-1.13 (inactive)	-0.0569 (inactive)	1.11 (inactive)	1.25 (inactive)	-0.469 (inactive)	0.0517 (inactive)	-0.575	0.248
CCCCCN1CC=CC23O[C@@H]4/C=C\CCCOC(=O)C4[C@H]2C(=O)N(C(C)CO)[C@@H]3C1=O (stereo not given in full)	0.652	0.102 (inactive)	0.295 (inactive)	-0.298 (inactive)	0.398 (inactive)	0.493 (inactive)	1.25 (inactive)	0.945 (inactive)	0.541	-0.162
CCCCCN1CC=CC23O[C@@H]4/C=C\CCC(C)OC(=O)C4[C@H]2C(=O)N(C(CO)C(C)C)[C@@H]3C1=O (stereo not given in full)	0.713	-0.82 (inactive)	-0.502 (inactive)	-1.74 (inactive)	0.193 (inactive)	-0.116 (inactive)	0.451 (inactive)	0.236 (inactive)	1.41	0.0627
CO[C@H]1O[C@H](CO)[C@@H](OC(=O)Nc2ccc(Br)cc2)[C@@H]2OC(=O)[C@@H](Cc3ccccc3)C/C=C/C[C@H](Cc3ccccc3)C(=O)O[C@@H]12	-1.2	-0.0671 (inactive)	-3.25 (inactive)	-1.25 (inactive)	0.193 (inactive)	1.59 (inactive)	0.547 (inactive)	0.347 (inactive)	-4.07	0.289
